Bioassay records: PubChem BioAssay, National Center for Advancing Translational Sciences (NCATS)
GLS inhibitor = blocks human kidney-isoform glutaminase activity; Potency, µM (top dose mostly 45.5 µM), for the others: at the top dose activity change, negative = inhibition, most hits filed as inhibitors; O94925; AID 624170; 410,000 compounds, 0.21% hits; GLS enzymatic activity, qHTS titration; also: % is scaled to controls: 0 for no effect and ±100 for the full control effect
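Glutamate formation by hKGA was monitored fluorometrically using coupled glutamate oxidase, HRP and Amplex Red. Substrate was added as 1 mM L-glutamine solution; incubation was 30 min at RT after an initial read.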
G9a block = G9a (human) methyltransferase inhibition; 350,000 compounds, 8.8% hits; G9a H3K9 monomethylation, AlphaScreen, 2 h; Potency, µM (titrated, usually from 102 µM), inactives show top-dose activity, negative = inhibition, most hits filed as inhibitors; also: % is scaled to controls: 0 for no effect and ±100 for the full control effect; nearly all actives have a fitted effect of over 75% in size
Target sequence (Q96KQ7 913-1193 limits assumed): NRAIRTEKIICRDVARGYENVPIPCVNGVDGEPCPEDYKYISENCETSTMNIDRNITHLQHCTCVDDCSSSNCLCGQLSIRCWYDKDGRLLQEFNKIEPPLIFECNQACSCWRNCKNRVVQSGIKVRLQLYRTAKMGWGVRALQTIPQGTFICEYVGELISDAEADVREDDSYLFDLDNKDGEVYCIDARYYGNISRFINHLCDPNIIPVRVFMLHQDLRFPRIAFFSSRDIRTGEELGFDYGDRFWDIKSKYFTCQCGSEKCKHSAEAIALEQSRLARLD
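Using a bead-based AlphaScreen, monomethylated H3K9 product from 2 h room-temperature reactions (G9a 20 nM, peptide 500 nM, SAM 20 uM) was detected with 0.5 ug/mL rabbit anti-H3K9me1 antibody.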
BAZ2B block = blocks human BAZ2B | AlphaScreen BAZ2B-H3K14Ac peptide displacement | Potency, µM (doses to about 114 µM), inactives show at the highest dose activity change, negative = inhibition, hits mostly inhibitors | 360,000 compounds, 4.4% hits | AID 504333; also: % is scaled to controls: 0 for no effect and ±100 for the full control effect; nearly all actives have a fitted effect of over 60% in size
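Multi-concentration screen (max 110 uM) measuring displacement of acetylated histone H3 peptide from BAZ2B by AlphaScreen, using 50 nM protein, 50 nM peptide and 10 ug/mL streptavidin donor plus Ni-chelate acceptor beads.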
HP1b chromo inh = HP1-beta chromodomain-methylated histone interaction inhibition; AlphaScreen HP1-beta / biotin-H3K9me3 peptide binding; 390,000 compounds, 0.56% hits; P83916; Potency, µM (titrated, usually from 114 µM), inactives show at the highest dose activity change, negative = inhibition, hits mostly inhibitors; also: nearly all actives have a fitted effect of over 70% in size
Target sequence (P83916 whole entry, looked up): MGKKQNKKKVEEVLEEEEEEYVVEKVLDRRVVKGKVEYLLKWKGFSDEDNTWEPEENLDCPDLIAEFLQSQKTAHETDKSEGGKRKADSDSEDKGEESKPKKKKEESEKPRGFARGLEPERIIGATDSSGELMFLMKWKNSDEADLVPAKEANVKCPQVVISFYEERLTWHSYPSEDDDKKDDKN
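AlphaScreen: HP1-beta (50 nM) preformed 30 min with biotin-H3(1-18)K9me3 peptide (50 nM) in PBS pH 7.4, 0.01% Tween-20. Compound added for 30 min at RT, then streptavidin donor/nickel chelate acceptor beads (10 ug/mL) for 30 min.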
JMJD2A Tudor inh = inhibitors of human JMJD2A Tudor domain; Potency, µM (series often up to 114 µM), without a hit: at the top dose activity change, negative = inhibition, usual class: inhibitors; 390,000 compounds, 4.4% hits; AlphaScreen JMJD2A-Tudor / H3K4me3 peptide binding; also: % is scaled to controls: 0 for no effect and ±100 for the full control effect; nearly all actives have a fitted effect of over 50% in size
* marks the source's active call; other numbers are inactive results; ? = inconclusive; / = no result shown; [ ] = dose if it differs, or a comment. Most compounds without a hit are left out; they make up all but 10% or so of the library. Calls follow the shape of the dose curve; as a rule, active = well fitted curve in the direction sought with a large enough effect; inconclusive = small, poorly fitted or top-dose-only effect, or another doubt; inactive = no such curve, though single readings can be large; an effect the other way counts as inactive or inconclusive. Potency is read from the fitted curve at half-maximal effect.

SMILES | GLS inhibitor | G9a block | BAZ2B block | HP1b chromo inh | JMJD2A Tudor inh
C/C(=N\NC(=O)c1cccc(F)c1)c1ccc(NC(=O)Cc2ccccc2)cc1 | 4% | 24% | -12% | 26% | -22%
COc1ccc2[nH]c3c(=O)n(Cc4ccc(C(=O)N5CCC(C(N)=O)CC5)cc4)c(=S)[nH]c3c2c1 | 22µM* | 3.2µM* | ? | ? | 4µM*
Cc1cc(C)n2c(Nc3cccc(C(F)(F)F)c3)c(-c3ccsc3)nc2n1 | -6% | -8%[59 µM] | -2% | 24% | 2%
COc1ccc(CCNc2ncnc3c2c(-c2ccccc2)cn3-c2cccc(Cl)c2)cc1OC | 8% | -28%[59 µM] | -38% | 11% | -32%
CN1C(=O)c2cccc3c(S(=O)(=O)NCCc4ccccc4)ccc1c23 | 0% | 31% | 41% | 115% | 53%
CCCCOC(=O)c1ccc(OC(=O)c2sc3ncn(Cc4ccccc4Cl)c(=O)c3c2C)cc1 | -1% | 1%[59 µM] | 2% | 11% | -2%
COc1ccc(NC2CCCN(C(=O)c3cccs3)C2)cc1 (configuration not stated) | 0% | 50µM* | ? | 2% | -39%
CC(C)Sc1nc2c(c(=O)[nH]c(=O)n2C)n1Cc1ccc(Cl)cc1 | -3% | ? | 6% | ? | 32µM*
COc1ccc(CC(=O)n2[nH]c(=O)ccc2=O)cc1OC | 10µM* | 1.1µM* | -32% | 8.9µM* | 8.9µM*
CCCOc1ccccc1NC(=O)CC1Nc2ccccc2NC1=O (configuration not stated) | 16% | -9%[59 µM] | 4% | 0% | -28%
Cc1cc(C)cc(NC(=O)C(NS(=O)(=O)c2cccc3nsnc23)c2ccccc2)c1 (configuration not stated) | 0% | -5%[59 µM] | / | -8% | ?
CCN(CC)CCCOc1ccc(Cl)c(Cl)c1 | 6% | 10µM* | ? | -49% | 0.89µM*
CCOC(=O)c1cnc2c(C)c(Cl)ccc2c1Nc1ccc(N2CCOCC2)cc1 | 22% | 7.9µM* | 10µM* | -27% | ?
Cc1cc(/C=c2/sc3nc4ccccc4n3c2=O)c(C)n1-c1ccccn1 | 2% | ? | -10% | 24% | ?
C1=CC2c3ccccc3NC(c3ccncc3)C2C1 (configuration not stated) | -11% | 1.6µM* | ? | ? | 45µM*
CCc1nnc(N/N=C/c2ccc(N3CCC(C)CC3)c([N+](=O)[O-])c2)n1N | 16% | 50µM* | ? | -5% | ?
CN(C)C(=O)c1cccc(-c2cccc(-c3nc(C(=O)NCc4ccccc4)cc4c3[C@@H](CCO)N(S(=O)C(C)(C)C)C4)c2)c1 (some centres not stated) | 12% | / | / | / | /
COc1ccccc1CN1CCNC(=O)C1CC(=O)NCCCN1CCCC1=O (configuration not stated) | 8% | 71µM* | -6%[57.1 µM] | 27% | -2%
COC(C(=O)Nc1ccc(NC(=O)C(OC)c2ccccc2)cc1)c1ccccc1 (configuration not stated) | -14% | 50µM* | -10% | 54% | 3%
CCc1ccc(C2C(C#N)=C(N)OC3=C2C(=O)CCC3)s1 (configuration not stated) | 0% | -22% | -21% | 22% | -1%
N#CCCN(C(=O)CN1CCN(S(=O)(=O)c2ccc3c(c2)OCCO3)CC1)c1ccc(F)cc1 | 12% | ? | 13% | 16% | -26%
NC(=S)N/N=C/c1ccccc1[N+](=O)[O-] | 7% | / | -10% | ? | -12%
CCC(CC)NC(=O)CSc1ccc(S(=O)(=O)N2CCCCC2)cn1 | 1% | 50µM* | 50% | 28% | -5%
O=c1cc(-c2ccccc2Cl)oc2c(NS(=O)(=O)c3cc(Cl)cc(Cl)c3O)ccc(O)c12 | -1% | 50µM* | 50µM* | -32% | 56µM*
Cc1cc(=O)oc2cc(NC(=O)Cc3ccccc3)ccc12 | 4% | 0% | -25% | 14% | -25%
SMILES | GLS inhibitor | G9a block | BAZ2B block | HP1b chromo inh | JMJD2A Tudor inh
O=C(CCc1nc(-c2ccccc2)no1)Nc1cccnc1 | 1% | 56µM* | 3% | 20% | -4%
CCOC(=O)c1cnc2c(Cl)cc(Cl)cc2c1Nc1cc(C(=O)O)ccc1C | 4% | -41%[59 µM] | -15% | 18% | -21%
N#C/C(=C\c1cc(O)c(O)c(O)c1)C(N)=O | -18% | / | 18% | ? | 3.5µM*
Cc1cc(C)cc(NC(=S)/C(=C(\[O-])c2ccc(Cl)cc2Cl)[n+]2ccc(C(C)(C)C)cc2)c1 | 1% | 23%[12.7 µM] | -16% | 11% | -14%
Cc1ccc(Nc2nnc(-c3ccc(C)c(S(=O)(=O)N4CCOCC4)c3)c3ccccc23)c(C)c1 | 0% | -46%[59 µM] | -19% | 14% | -21%
COC(=O)C1=C(C)N(Cc2cccnc2)C(=O)/C1=C\c1cccs1 | / | / | 28µM* | / | /
Nc1ccc(C(=O)Nc2ccc(OC(F)(F)C(F)F)c(NC(=O)c3ccc(N)cc3)c2)cc1 | -1% | ? | 1% | 9% | -26%
COc1ccccc1CNC(=O)COC(=O)c1cc(C)oc1C | 2% | -34% | 4% | 37% | -18%
CCOc1ccc(C(=O)NC2CC(=O)N(c3ccc4c(c3)OCCO4)C2)cc1 (configuration not stated) | 12% | 22%[59 µM] | -5% | 19% | -14%
O=[N+]([O-])c1ccc2nc(SCc3ccccc3Cl)sc2c1 | -1% | ? | -38% | -10% | ?
CCOc1ccc(-c2cc(-c3nc(-c4ccc(C)cc4)no3)[nH]n2)cc1 | 3% | 12%[59 µM] | 2% | 32% | -19%
CSc1ccc(C(=S)N2CCN(Cc3ccccc3)CC2)cc1 | / | 32µM* | ? | -36% | ?
Cc1cccn2c(=O)c3cc(C(=O)NC4CCCCC4)c(=N)n(Cc4ccccc4)c3nc12 | -12% | 10µM* | 25µM* | 34% | -5%
C=C(C)[C@H]1CC=C(C)/C(=N/NC(=O)CNc2ccccc2OC)C1 | -9% | 24%[0.0925 µM] | ? | 20% | ?
CCCCc1ccc(/C=C2/C(=O)ON=C2c2ccccc2)s1 | 5% | -4%[59 µM] | 12% | 49% | 22%
CCCn1cc(S(=O)(=O)c2ccc(Cl)cc2)c(=O)c2cc(OC)ccc21 | ? | 2% | ? | 20% | 22µM*
CCOc1ccc(-c2cc(NC(=O)Nc3ccccc3Cl)c(C(=O)OC)s2)cc1 | -5% | 2%[59 µM] | 1% | 44% | 0%
COc1ccc(N2C(=O)c3ccccc3C2=O)cc1 | -4% | -7%[12.7 µM] | 0% | 17% | -14%
C[C@H](NC(=O)/C(C#N)=C/c1ccc(O)c(O)c1)c1ccccc1 | / | 7.9µM* | / | / | /
COc1ccc(C(=O)C2CCCN(C(=O)c3csc(SC)n3)C2)cc1F (configuration not stated) | 0% | / | / | / | /
CCn1c(Cn2nnc(-c3ccccc3)n2)nnc1SCC(=O)Nc1ccc(C(C)=O)cc1 | 7% | 18%[12.7 µM] | -4% | 6% | -16%
Cc1ccc(N2CCN(C(=O)c3cc(-c4ccc(F)cc4)[nH]c3C)CC2C)cc1 (configuration not stated) | -5% | ? | 45µM* | ? | ?
